JMJD2A Tudor = JMJD2A Tudor domain (human) inhibition | O75164 | AlphaScreen JMJD2A-Tudor / H3K4me3 peptide binding | Potency, µM (series often up to 114 µM), for the others: at the highest dose activity change, negative = inhibition, actives largely listed as inhibitors | 390,000 tested, 4.4% active | AID 504339; note: potency is the fitted concentration of half-maximal effect; % is set by controls: 0 for no effect and ±100 for the full control effect; nearly all actives have a fitted effect of over 50% in size
PLK1 PBD inh = blocks phosphopeptide binding to human PLK1 polo-box domain | P53350 | Plk1 PBD binding of FITC phosphopeptide, fluorescence polarization | Potency, µM, inactives show max response, negative = inhibition, hits mostly inhibitors | 360,000 tested, 2.8% active | AID 720504; note: potency is the fitted concentration of half-maximal effect; series mostly up to about 57 µM; % is set by controls: 0 for no effect and ±100 for the full control effect; nearly all actives have a fitted effect of over 65% in size
HP1b binding inh = HP1-beta chromodomain-methylated histone interaction inhibition | 390,000 tested, 0.56% active | AlphaScreen HP1-beta / biotin-H3K9me3 peptide binding | Potency, µM (top dose mostly 114 µM), without a hit: at the top dose activity change, negative = inhibition, hits mostly inhibitors | P83916 | AID 540317; note: potency is the fitted concentration of half-maximal effect; nearly all actives have a fitted effect of over 70% in size
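AlphaScreen: HP1-beta (50 nM) preformed 30 min with biotin-H3(1-18)K9me3 peptide (50 nM) in PBS pH 7.4, 0.01% Tween-20. Compound added for 30 min at RT, then streptavidin donor/nickel chelate acceptor beads (10 ug/mL) for 30 min.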
VDR inhibitor = inhibitors of human vitamin D receptor. P11473. VDR-SRC2-3 peptide fluorescence polarization, 2 h. Potency, µM, for inactives: max response, negative = inhibition, usual class: inhibitors. 400,000 tested, 0.93% active; note: potency is the fitted concentration of half-maximal effect; % is set by controls: 0 for no effect and ±100 for the full control effect
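Inhibition of the VDR/SRC2-3 peptide interaction is quantified by fluorescence polarization. Compounds (23 nl, pintool) incubate with the reagents for 2 hours at ambient room temperature.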
L3MBTL1 block = L3MBTL1 (human) inhibition; Q9Y468; AlphaScreen L3MBTL1–H3K9me1 peptide binding; Potency, µM (top dose mostly 57.1 µM), for inactives: at the top dose activity, negative = inhibition, actives largely listed as inhibitors; 230,000 tested, 0.66% active; AID 485360; note: potency is the fitted concentration of half-maximal effect; % is set by controls: 0 for no effect and ±100 for the full control effect; nearly all actives have a fitted effect of over 60% in size
Target sequence (Q9Y468 whole entry, looked up): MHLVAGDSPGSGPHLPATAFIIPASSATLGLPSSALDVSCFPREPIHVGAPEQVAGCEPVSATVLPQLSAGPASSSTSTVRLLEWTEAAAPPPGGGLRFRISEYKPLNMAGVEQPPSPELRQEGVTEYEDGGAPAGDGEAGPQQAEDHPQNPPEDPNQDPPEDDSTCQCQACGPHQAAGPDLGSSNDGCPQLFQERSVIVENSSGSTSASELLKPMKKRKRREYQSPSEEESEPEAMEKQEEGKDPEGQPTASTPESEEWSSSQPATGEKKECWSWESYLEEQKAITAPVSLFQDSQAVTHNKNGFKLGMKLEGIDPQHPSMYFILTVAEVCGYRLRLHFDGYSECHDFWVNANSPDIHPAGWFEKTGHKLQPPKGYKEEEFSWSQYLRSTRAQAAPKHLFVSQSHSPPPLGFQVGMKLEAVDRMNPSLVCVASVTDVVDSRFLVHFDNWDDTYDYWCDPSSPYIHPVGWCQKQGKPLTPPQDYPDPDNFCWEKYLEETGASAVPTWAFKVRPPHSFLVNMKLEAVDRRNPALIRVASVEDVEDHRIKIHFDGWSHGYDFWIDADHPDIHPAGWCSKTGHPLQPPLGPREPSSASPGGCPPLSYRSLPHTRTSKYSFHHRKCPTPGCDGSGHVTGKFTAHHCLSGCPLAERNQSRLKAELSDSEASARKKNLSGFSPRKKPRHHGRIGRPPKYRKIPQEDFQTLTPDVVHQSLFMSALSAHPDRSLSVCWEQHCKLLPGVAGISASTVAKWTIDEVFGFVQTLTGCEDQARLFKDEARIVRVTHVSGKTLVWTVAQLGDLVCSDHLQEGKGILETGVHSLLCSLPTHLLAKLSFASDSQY
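Displacement of a biotinylated histone H3(1-15) peptide monomethylated at Lys9 (75 nM) from L3MBTL1 (50 nM) was measured by AlphaScreen after a 30 min room-temperature compound incubation; cefsulodin titration served as intraplate control.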
BAZ2B block = BAZ2B (human) inhibition | Q9UIF8 | 360,000 tested, 4.4% active | Potency, µM (highest dose often 114 µM), for the others: at the top dose activity change, negative = inhibition, actives largely listed as inhibitors | AlphaScreen BAZ2B-H3K14Ac peptide displacement; note: potency is the fitted concentration of half-maximal effect; % is set by controls: 0 for no effect and ±100 for the full control effect; nearly all actives have a fitted effect of over 60% in size
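Compounds, titrated to a top concentration of 110 uM, were incubated 30 min at room temperature with preformed BAZ2B/acetyl-K14 H3 peptide complex (50 nM each). Proximity signal was measured by AlphaScreen after 20 min with beads.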
USP1-UAF1 confirm = blocks human USP1/UAF1 cleavage of Ub-Rhodamine | shares compounds with VDR inhibitor | Ub-Rhodamine cleavage, fluorescence kinetic read | Potency, µM (top dose mostly 114 µM), inactives show at the top dose activity change, negative = inhibition, most hits filed as inhibitors | 50 tested, 50% active
VDR confirm = inhibits human vitamin D receptor, primary hit validation. 840 tested, 89% active. VDR-coactivator inhibition assay, qHTS confirmation. Potency, µM, usual class: inhibitors. shares compounds with VDR inhibitor; note: potency is the fitted concentration of half-maximal effect
VDR FP fluor = blocks human VDR-coactivator binding in fluorescein assay. VDR-coactivator binding, fluorescein fluorescence polarization. 840 tested, 48% active. shares compounds with VDR inhibitor. Potency, µM (highest dose often 57.1 µM), inactives show at the highest dose activity change, negative = inhibition, usual class: inhibitors; note: potency is the fitted concentration of half-maximal effect
VDR bla reporter = inhibits human VDR in beta-lactamase reporter cells. Potency, µM (series often up to 46.1 µM), inactives show at the highest dose activity change, negative = inhibition, hits mostly inhibitors. 840 tested, 23% active. VDR beta-lactamase reporter cells, FRET ratio; cells co-treated with VDR agonist LG190178. shares compounds with VDR inhibitor; note: potency is the fitted concentration of half-maximal effect; % is set by controls: 0 for no effect and ±100 for the full control effect
VDR viability = cytotoxic in counter-screen for VDR inhibitors; shares compounds with VDR inhibitor; cytotoxicity counter-screen, cell viability, qHTS; Potency, µM (highest dose often 48.3 µM), inactives show top-dose activity change, negative = cytotoxicity, usual class: cytotoxic; 840 tested, 18% active; AID 602204;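 note: potency is the fitted concentration of half-maximal effect; plate controls were DMSO for no effect and high-concentration cycloheximide for full effect; nearly all actives have a fitted effect of over 75% in size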
Numbers without * were called inactive; ? = inconclusive; . = no result shown; [ ] = dose if it differs, or a comment. In the library only some 6.9% were active in any assay of this set; here they are far more common. Calls come from the whole dose curve; as a rule, active = well fitted curve in the direction sought with a large enough effect; inconclusive = small, poorly fitted or top-dose-only effect, or another doubt; inactive = no such curve, though single readings can be large; an effect the other way counts as inactive or inconclusive.

SMILES | JMJD2A Tudor | PLK1 PBD inh | HP1b binding inh | VDR inhibitor | L3MBTL1 block | BAZ2B block | VDR confirm | VDR FP fluor | VDR bla reporter | VDR viability | others
CS(=O)(=O)c1sc(C#N)c2c1C(=O)CC(c1ccccc1)C2 (stereo not drawn) | -21% | 5.3µM* | 10% | 14µM* | -10% | -38% | 8.4* | ? | 15µM* | 3.7µM*
COc1ccc(NCC(=O)N/N=C2\CCc3ccccc32)cc1 | ? | -3% | -6% | -14% | -30% | ? | . | . | . | .
COc1ccc(NC(=O)c2ccc(-c3ccc(-c4noc(C)n4)cc3C)cc2)cc1OCCN(C)C | . | . | . | 22% | . | . | . | . | . | .
O=C1ON=C(c2ccccc2)/C1=C/c1ccc(O)cc1 | -5% | 1.7µM* | 36% | 35µM* | -6% | -13% | 11* | ? | ? | ?
COc1ccc(C(Nc2ccccn2)c2ccc3ccc(C)nc3c2O)cc1C (stereo not drawn) | ? | . | -15% | ? | . | ? | . | . | . | .
O=C(C1CCN(S(=O)(=O)c2cccc3cccnc23)CC1)N1CCN(c2ccc(Cl)cc2)CC1 | -30% | -4% | 18% | 4% | 0% | -9% | . | . | . | .
O=C(/C=C/c1ccnc2ccccc12)c1cccs1 | -20% | ? | 11% | ? | -12% | ? | 11* | 18µM* | ? | ?
O=C(Nc1ccccc1F)c1nc(S(=O)(=O)Cc2ccccc2F)ncc1Cl | 1% | . | 55% | 14µM* | . | -19% | 2.8* | 8.9µM* | ? | 12µM*
CC(=O)Oc1cccc(/C=c2\sc3nc(-c4ccco4)nn3c2=O)c1 | 50µM* | ? | 0% | ? | ? | -35% | 11* | ? | 0% | 18%
CCOC(=O)c1ccc(NC(=O)c2cc3c(s2)CCC3)cc1 | 5% | 0% | 31% | -7% | . | 0% | . | . | . | .
Nc1ncnc2nc(-c3ccc(N4CCOCC4)nc3)cc(-c3cccc(Br)c3)c12 | . | . | . | -2% | . | . | . | . | . | .
C=CCOc1ccc(/C=C2\SC(N)=NC2=O)cc1OC | -9% | 9% | 34% | 6% | . | 2% | . | . | . | .
O=C(Nc1cc(S(=O)(=O)N2CCOCC2)ccc1N1CCCC1)c1ccc(Cl)cc1 | ? | 7.5µM* | ? | ? | -9% | -5% | 13* | 7.9µM* | -16% | ?
Nc1nc(-c2cccc(F)c2)cs1 | -19% | 11µM* | -21% | 35µM* | -4% | -28% | 24* | ? | 12% | 7%
COC(=O)C1=C[C@@H](C(=O)OC)C2C3=C(C(=O)[C@]2(C)NC(=O)c2ccccc2)[C@H](C)[C@@H]2C(=O)N(C)C(=O)[C@@H]2[C@@H]3C1 (stereo partly drawn) | -16% | . | 8% | -6% | . | . | . | . | . | .
O=C(/C=C/c1ccncc1)c1ccc2c(c1)OCCO2 | -20% | -24% | 29% | 28µM* | -12% | -37% | 27* | ? | 1% | -7%
Cc1cc(C(C2C(=O)CC(C)(C)CC2=O)C2C(=O)CC(C)(C)CC2=O)cc(C)c1OC(F)F | -25% | 5.3µM* | 4% | 10µM* | . | -12% | 24* | ? | 30% | 22%
Cc1ccccc1N1C(=O)c2sc3nc4c(c(=O)n3c2C1=O)CCC4 | ? | 8.4µM* | -49% | ? | -8% | 5% | 20* | 25µM* | ? | 0%
O=C(/C=C/c1cc(Br)ccc1O)c1ccco1 | -24%[11.4 µM] | 27µM* | -19% | 25µM* | -8% | -27% | 27* | ? | ? | ?
O=C(COc1ccc(Cl)cc1)N1N=C(c2cccs2)CC1c1ccco1 (stereo not drawn) | -15% | -10% | 58% | 6% | . | . | . | . | . | .
CCOC(=O)N1CCN(CCC(=O)c2ccc(Cl)cc2)CC1 | -14% | 12µM* | 18% | 35µM* | 7%[11.4 µM] | 22% | 12* | 11µM* | ? | ?
O=C(/C=C/c1ccccc1)OC1CC(O)C2(O)C=CO[C@@H](OC3OC(CO)C(O)C(O)C3O)C12 (stereo partly drawn) | . | . | . | 9% | . | . | . | . | . | .
C=CCn1c(Sc2ncc([N+](=O)[O-])s2)n[nH]c1=O | -24% | 1.2µM* | -9% | 28µM* | 2% | -18% | 15* | ? | 26µM* | ?
O=C(NNc1cc(Br)c(O)c(Br)c1)c1ccccc1 | 8.9µM* | -21% | 40µM* | 79µM* | . | 8.9µM* | ? | ? | -4% | 1%
Cn1ccc2cc(S(=O)(=O)N3CCCC(C(=O)NCc4ccccc4)C3)ccc21 (stereo not drawn) | -13% | . | 18%[57 µM] | -1% | . | 0% | . | . | . | .
SMILES | JMJD2A Tudor | PLK1 PBD inh | HP1b binding inh | VDR inhibitor | L3MBTL1 block | BAZ2B block | VDR confirm | VDR FP fluor | VDR bla reporter | VDR viability | others
COc1ccc(N2C(=O)c3ccccc3C2=O)cc1 | -14% | -21% | 17% | -13% | 0% | 0% | . | . | . | .
CCOC(=O)C1=C(Cc2ccc(F)cc2)C(=O)c2ccccc2C1=O | 20µM* | 9.5µM* | ? | 4.5µM* | . | 40µM* | 5.3* | ? | -9% | -18%
Cc1cc(C)c(OCCOCCN2CCCC2)c(C)c1 | ? | -2% | ? | -4% | . | . | . | . | . | .
CC(C)CCn1nnnc1C(c1ccccc1)N1CCN(C)CC1 (stereo not drawn) | -3% | -1% | 57% | -6% | . | 7% | . | . | . | .
COc1ccc(N(CC(=O)Nc2cccc(Cl)c2)S(=O)(=O)c2c(C)[nH]c(=O)[nH]c2=O)cc1 | -24% | . | 34% | -20% | . | -6% | . | . | . | .
Cc1c(C(=O)Nc2nc(-c3ccccn3)cs2)oc2ccccc12 | ? | 12µM* | ? | 89µM* | ? | 35µM* | 21* | -13% | ? | ?
CSc1ccc(/C=C/C(=O)c2c(O)cc(C)oc2=O)cc1 | ? | -7% | 3% | ? | -28% | -34% | 5.3* | 152% | ? | ?

Bioassay records (PubChem BioAssay)
